# Lmaj promast – Leishmania major promastigote growth inhibition; AID 1063; actives 9% (n = 200,000); inhibition, % at 10 µM; Leishmania major promastigotes, resazurin fluorescence viability; in the data active = inhibition above about 50%;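 note: promastigotes grown with compound for 44 hours at 28 °C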
# INS promoter inh – TRM-6 insulin promoter activity inhibition; AID 1273; TRM-6 cells (human fetal islet line), insulin promoter-eGFP reporter, imaging; reporter expression induced with tamoxifen; inhibition, % at 2 µM; actives 0.9% (n = 130,000);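 active = inhibition above the mean plus 3 SD, with well images judged a real hit on visual review, cut at about 60% in these data, passing the limit was not always enough; inconclusive = inhibition over the cutoff but images rejected on review; inactive = inhibition not above the cutoff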
# ROMK mod – modulators of human ROMK potassium channel; P48048; B-score at 10 µM; actives 2% (n = 130,000); Tet-inducible ROMK, thallium flux fluorescence; actives lie on both sides; AID 1918;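 active = signal ratio slope over the read window, or its plate-corrected B-score, at least 3 SD from the plate mean, either direction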;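 note: B-score of the F/F0 ratio slope over 7 to 12 s after thallium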
# PTEN del growth – PTEN-deleted cell growth suppression; AID 827; actives 1.2% (n = 140,000); viability, % at 10 µM; HCT116 PTEN-null viability, CellTiter-Glo, 60 h; active compounds read low;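 active = viability at or below a set limit, 4 SD under the median of all tested compounds, cut at about 3.7% in these data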;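 note: PTEN knockout HCT116 line with beta catenin targeted HCT116 as companion control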
# p97 ATPase inh – human p97 ATPase inhibition; recombinant p97 ATPase, Kinase-Glo ATP luminescence, 3 h; AID 1481; actives 0.42% (n = 220,000); inhibition, % at 8 µM; P55072; in the data active = inhibition above about 15%;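 note: 0% = DMSO vehicle and 100% = wells lacking enzyme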
# Target sequence (P55072 whole entry, looked up): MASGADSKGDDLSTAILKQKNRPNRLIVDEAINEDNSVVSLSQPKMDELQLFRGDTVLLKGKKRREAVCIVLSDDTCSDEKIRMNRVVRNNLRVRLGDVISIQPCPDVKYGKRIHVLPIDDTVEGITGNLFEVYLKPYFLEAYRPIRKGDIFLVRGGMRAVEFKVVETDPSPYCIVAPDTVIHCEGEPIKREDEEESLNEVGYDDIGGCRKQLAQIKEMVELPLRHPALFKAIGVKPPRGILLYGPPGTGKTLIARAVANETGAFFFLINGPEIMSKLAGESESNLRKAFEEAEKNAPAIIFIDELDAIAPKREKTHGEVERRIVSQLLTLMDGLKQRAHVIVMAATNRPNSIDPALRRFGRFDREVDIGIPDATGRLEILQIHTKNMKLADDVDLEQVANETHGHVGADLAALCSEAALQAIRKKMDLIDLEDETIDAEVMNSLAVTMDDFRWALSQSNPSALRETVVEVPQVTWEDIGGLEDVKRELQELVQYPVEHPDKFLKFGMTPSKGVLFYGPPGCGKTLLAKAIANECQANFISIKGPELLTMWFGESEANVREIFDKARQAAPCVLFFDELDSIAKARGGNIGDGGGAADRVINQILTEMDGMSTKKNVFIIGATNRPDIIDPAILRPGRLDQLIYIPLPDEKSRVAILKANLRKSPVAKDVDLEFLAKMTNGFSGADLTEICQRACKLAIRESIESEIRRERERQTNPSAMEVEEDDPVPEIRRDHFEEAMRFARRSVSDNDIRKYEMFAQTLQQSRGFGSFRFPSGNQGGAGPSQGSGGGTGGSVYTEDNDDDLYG
# HCT116 bCat-KO – beta-catenin-lacking colon tumor cell growth suppression. AID 818. viability, % at 10 µM. HCT116 beta-catenin knockout viability, CellTiter-Glo, 60 h; active compounds read low. actives 1.5% (n = 140,000);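 active = viability at or under a set limit, the compound median less 4 SD, cut at about 6% in these data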;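 note: 0% = Hyamine 1622 control at 20 µM and 100% = untreated cell control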
# * hit, by the source's call; ? = inconclusive; nt = no result shown. An excerpt weighted towards active compounds, which were near 10% of everything screened.
SMILES,Lmaj promast,INS promoter inh,ROMK mod,PTEN del growth,p97 ATPase inh,HCT116 bCat-KO
c1ccc2c(c1)c1c3n2CCNC3CCC1 (stereo unspecified),-3,10,nt,93,5,92
CC1CCN(CCOCCOc2ccccc2Br)CC1,82*,nt,0.053,nt,0,nt
CCOC(=O)N1CCC(NC(=O)c2cc3cc4cc(OC)ccc4nc3o2)CC1,32,-21,0.45,79,1,88
CCN(CC)CCN(C(=O)c1ccc(S(=O)(=O)N2CCCCC2)cc1)c1nc2cc3c(cc2s1)OCO3,3,75*,0.59,nt,-6,nt
CC(C)OC(=O)c1c(N)n(CCCN2CCOCC2)c2nc3ccccc3nc12,21,-8,1.1,94,-5,91
CCN(CC)S(=O)(=O)c1ccc(N2CCCC2)c(C(=O)Nc2ccc(OC)c(Cl)c2)c1,91*,0,0.96,90,1,94
N=C(CC1CC(=O)NC(=O)C1)C1=C(O)CCCC1=O,-3,-18,0.26,98,5,95
CCCCNCC#CCOc1cc(C)ccc1C(C)C,95*,nt,-0.57,nt,-3,nt
COc1ccc(CCN=C(N)Nc2nc(C)cc(C)n2)cc1,95*,nt,-0.43,nt,-1,nt
CC(C)[C@@H]1NC(=O)c2cc([N+](=O)[O-])cc(F)c2NCCC[C@@H](C(N)=O)NC(=O)[C@H](CO)NC1=O,7,25,-0.1,94,-2,100
O=C(CSc1nnc2c(n1)[nH]c1ccccc12)OCc1ccccc1,79*,2,nt,87,-5,85
CCOc1ccc2nc(N/C(N)=N/C(=S)Nc3cccc(C)c3)nc(C)c2c1,60*,nt,nt,59,4,66
Cc1ccc(S(=O)(=O)C2(C(=O)N3CCN(C4CCCCC4)CC3)CC2)cc1,76*,14,nt,100,-2,92
CCCS(=O)(=O)c1nc(S(=O)(=O)c2ccc(C)cc2)c(NCCCN(C)C)s1,95*,27,-1.1,nt,0,nt
CCN(C(=O)CSc1nnc(C)n1-c1ccccc1)C1CCS(=O)(=O)C1 (stereo unspecified),-6,45,0.1,nt,5,nt
CCC12CN(C(=O)c3ccc(C)cc3)CC(CC)(CN(C(=O)c3ccc(C)cc3)C1)C2=O,52*,-41,0.21,97,2,89
O=C(CSc1nc2cc(Cl)ccc2s1)NC1CCCc2ccccc21 (stereo unspecified),2,41,-0.63,87,-2,86
O=C(CNCCC1=CCCCC1)Nc1ccc(N2CCCCCC2)cc1,85*,-22,nt,24,-8,36
c1ccc2[nH]c(NN=C3CCCCCC3)nc2c1,75*,nt,-0.27,nt,3,nt
CCOC(=O)Cc1c(C)nc2c(-c3cccc(Br)c3)cnn2c1C,-8,nt,0.59,88,4,83
N#Cc1nc(N2CCCCC2)nc(N2CCOCC2)n1,0,-14,nt,27,4,28
O=C(CC1C(=O)NCCN1Cc1c(F)cccc1Cl)NCc1ccccc1 (stereo unspecified),-5,21,nt,nt,-1,nt
N#CC1=C(SCc2ccccc2)NC(=O)CC1c1cccc(O)c1 (stereo unspecified),62*,nt,nt,nt,2,75
COC1(OC)N=C(N)C2(C#N)C(c3ccc(F)cc3)C12C#N (stereo unspecified),-4,-185,0.23,92,5,107
CN(CC(=O)Nc1ccc(C(N)=O)cc1)CC(=O)Nc1ccccc1Cl,51*,35,-0.4,96,-3,95
SMILES,Lmaj promast,INS promoter inh,ROMK mod,PTEN del growth,p97 ATPase inh,HCT116 bCat-KO
CC(=O)Nc1ccc(NC(=O)CN(c2ccccc2Cl)S(C)(=O)=O)cc1,13,45,nt,103,3,100
N#CC1=C(N)NC(SCC(=O)Nc2ccc(Br)cc2)=C(C#N)C12CCCCC2,84*,-16,-2.3,64,5,75
COc1ccc(CCNC(=O)CSc2nnc(-c3ccc(F)cc3)c3ccccc23)cc1OC,65*,-24,nt,94,-1,85
Cc1cc(C)n(-c2cc(C(=O)O)cc(C(=O)O)c2)n1,3,nt,0.024,nt,11,nt
COc1ccc(CC2(CO)CCN(Cc3c(C)nn(C(C)C)c3C)CC2)cc1,-3,nt,0.89,nt,5,nt
COc1ccc(OC)c(S(=O)(=O)N2CCC(C(=O)Nc3cccc(C(F)(F)F)c3)CC2)c1,91*,20,nt,79,1,70
Cc1nc(CS(=O)(=O)c2ccc(Cl)cc2)cc(Sc2ccc(Cl)cc2)n1,0,-11,nt,75,-5,63
O=C(NCc1ccco1)c1ccc(S(=O)(=O)N2CCCc3ccccc32)cc1,64*,21,-1.4,73,3,75
COc1ccc(NC(=O)c2cn(CCC#N)nc2-c2cc3ccccc3o2)cc1,-1,nt,0.73,nt,-7,nt
Cc1c(NC(=O)C2C3C=CC(C3)C2C(=O)O)c(=O)n(-c2ccccc2)n1C (stereo unspecified),0,26,-0.26,102,2,95

# Source: PubChem
